Bioassay records as filed in PubChem BioAssay.
CYP2C19 act = cytochrome P450 2C19 (human) activation. P33261. recombinant CYP2C19, luciferin-H EGE luminescence; hits give high values; 0 = fully inhibited enzyme, 1 = untreated enzyme. activation factor at 5 µM. 96,000 tested, under 10 active;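 active = activation factor of at least 2 at 5 µM in the primary screen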
Plk1 PBD FP = Plk1 (human) PBD binding inhibition | P53350 | hit rate 0.13% among 97,000 | Plk1 PBD phosphopeptide binding, fluorescence polarization | inhibition, %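 (tested at about 20 µM)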; in the data active = inhibition above about 34%, passing the limit was not always enough
Target sequence (P53350 whole entry, looked up): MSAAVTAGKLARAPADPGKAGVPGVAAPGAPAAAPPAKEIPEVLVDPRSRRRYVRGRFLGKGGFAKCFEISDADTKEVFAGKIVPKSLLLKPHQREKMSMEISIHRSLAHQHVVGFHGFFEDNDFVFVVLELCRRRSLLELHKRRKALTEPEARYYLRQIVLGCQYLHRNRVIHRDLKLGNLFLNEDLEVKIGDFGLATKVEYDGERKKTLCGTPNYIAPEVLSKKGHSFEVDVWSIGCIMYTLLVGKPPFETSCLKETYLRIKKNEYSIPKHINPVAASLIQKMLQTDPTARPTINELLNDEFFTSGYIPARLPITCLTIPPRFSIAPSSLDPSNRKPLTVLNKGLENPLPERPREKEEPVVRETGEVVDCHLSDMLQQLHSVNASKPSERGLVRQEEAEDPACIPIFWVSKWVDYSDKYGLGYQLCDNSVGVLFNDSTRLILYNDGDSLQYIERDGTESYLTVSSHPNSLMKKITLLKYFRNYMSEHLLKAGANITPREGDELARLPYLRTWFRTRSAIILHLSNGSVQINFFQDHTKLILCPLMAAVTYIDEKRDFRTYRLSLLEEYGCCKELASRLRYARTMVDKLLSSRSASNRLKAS
CYP2C9 inh = human CYP2C9 inhibition. CYP2C9 Supersomes, luciferin-H conversion, luminescence. AID 777. P11712. hit rate 20% among 96,000. inhibition, % at 5 µM;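 active = blocking of liver enzyme CYP2C9 beyond about 50% at 5 µM, limit read from the data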
CYP2C19 inh = blocks human cytochrome P450 2C19. inhibition, % at 5 µM. CYP2C19 Supersomes, luciferin-H EGE luminescence, 30 min. AID 778. P33261. hit rate 21% among 96,000;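 active = CYP2C19 inhibition above a set limit at 5 µM in the primary screen, cut at about 50% in these data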
PLK1 kinase inh = PLK1 (human) kinase inhibition; recombinant PLK1 kinase, TR-FRET peptide phosphorylation; inhibition, % at 10 µM; hit rate 0.53% among 97,000; AID 619;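 active = inhibition of 50% or more in the single-concentration screen; inactive = inhibition below 50%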
CYP2C9 act = CYP2C9 (human) activation; activation factor at 5 µM; hit rate 1.4% among 96,000; P11712; recombinant CYP2C9, luciferin-H conversion, luminescence; hits give high values; factor 1 = untreated enzyme, 0 = blocked;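 active = activation factor of 2 or more for CYP2C9 at a 5 µM dose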
Of the large screens only hits and unclear results are named; the others gave an inactive call. Sampled rows, rich in hits. Any-hit rate of the full collection: about 28%.

O=C(NC1CCCCC1)C(c1ccc2ncccc2c1)N(Cc1ccco1)C(=O)c1ccc2c(c1)OCCO2 (configuration not stated)	CYP2C9 inh 69.5, CYP2C19 inh 70.2
Cc1c(Nc2nc3ccccc3nc2N2CCN(c3ccccc3)CC2)c(=O)n(-c2ccccc2)n1C	CYP2C9 inh 75
Cc1ccccc1-c1nc2ccccc2c(=O)n1/N=C/c1ccccc1[N+](=O)[O-]	none
CCOC(=O)C1=C(C)N(c2ccccc2)C(=O)C1CC(=O)O (configuration not stated)	CYP2C19 inh 53.1
COc1ccc(N(CC(=O)NN=C2CCCCCCC2)S(=O)(=O)c2ccccc2)cc1Cl	none
COc1ccc(Cc2nnc(SCc3nc4ccccc4c(=O)[nH]3)n2C)cc1	CYP2C9 inh 62
COc1ccc(S(=O)(=O)N(CC(=O)NCc2ccco2)C2CCCCC2)cc1OC	CYP2C19 inh 85.7 (no result: Plk1 PBD FP, PLK1 kinase inh)
COc1cccc(-c2noc(-c3cccs3)n2)c1	none
O=C(CCCCCn1c(=S)[nH]c2cc3c(cc2c1=O)OCO3)N1CCN(C2CCCCC2)CC1	CYP2C9 inh 81
Cc1ccc(CCNC(=O)CN2C(=O)COc3ccccc32)cc1	CYP2C9 inh 59.4, CYP2C19 inh 89.1 (no result: Plk1 PBD FP, PLK1 kinase inh)
O=S(=O)(Nc1ccc(N2CCOCC2)cc1)c1ccc2ccccc2c1	CYP2C19 inh 92.3
COc1ccc(N(C(=O)Cc2cccs2)C(C(=O)NC2CCCCC2)c2cccn2C)cc1 (configuration not stated)	none
COC(=O)c1cn(-c2ccccc2)nc1-c1ccccc1	none
CCOc1ccc(S(=O)(=O)Nc2cccc(OC)c2)cc1	CYP2C9 inh 56, CYP2C19 inh 69
CN(c1ccc(C(=O)N2CCCCC2)cc1)S(=O)(=O)c1ccccc1	none
CCn1c(=O)cc(SCC(=O)N2CCOCC2)c2ccccc21	CYP2C9 act 2.1
Cc1nc2nc(SCC(=O)C(C)(C)C)[nH]c2cc1Br	none
CC1Cc2nc(SCC(=O)Nc3ccc(F)cc3)n(C)c(=O)c2S1 (configuration not stated)	CYP2C9 inh 64
CCSc1nnc([C@H](C)NC(=O)OC(C)(C)C)o1	none
COC(=O)c1sc(N)nc1C(C)(C)C	none
COc1ccc2ccccc2c1C(O)c1nccn1C (configuration not stated)	none
CCOc1cc(NC(=S)NCC2CCCO2)c(OCC)cc1NC(=O)c1ccccc1 (configuration not stated)	none
Cc1ccccc1[C@@H]1C(C#N)=C(N)S[C@H]1C(=O)c1ccccc1	CYP2C9 inh 98, CYP2C19 inh 100
Cn1c(=N)c(S(=O)(=O)c2ccccc2)cc2c(=O)n3ccccc3nc21	none
CCN(CC)CCCN1C(=O)C(=O)/C(=C(/O)c2ccc3c(c2)CC(C)O3)C1c1cccnc1 (configuration not stated)	none (no result: Plk1 PBD FP, PLK1 kinase inh)
CC1=NC(=O)C(N=Nc2ccccc2C)N1c1ccccc1 (configuration not stated)	none (no result: CYP2C19 act, CYP2C9 inh, CYP2C19 inh, CYP2C9 act)
COc1ccc(CCNC(=O)CSc2nnnn2-c2ccccc2)cc1	CYP2C9 inh 77.8, CYP2C19 inh 75.7 (no result: Plk1 PBD FP, PLK1 kinase inh)
Cc1ccc(S(=O)(=O)/N=c2\sccn2C)cc1	CYP2C9 act 2.2
CCc1nc(SC)[nH]c(=O)c1C	CYP2C19 inh 95
O=C(CCCN1C(=O)c2ccccc2C1=O)N1CCc2ccccc2C1	CYP2C19 inh 50
CCN(CC)C(=O)N1CCc2ccccc2C1CN1C(=O)c2ccccc2C1=O (configuration not stated)	none (no result: CYP2C19 act, CYP2C9 inh, CYP2C19 inh, CYP2C9 act)
COC(=O)N/N=C(\C)c1ccc(Br)cc1	none
COC(=O)CC/C(O)=C1\C(=O)CC(C)(C)CC1=Nc1ccccc1OC	none
CCOC(=O)/C(C#N)=C1/SC(CCO)C(=O)N1c1ccccc1 (configuration not stated)	none (no result: CYP2C19 act, CYP2C9 inh, CYP2C19 inh, CYP2C9 act)
Cc1ccc(S(=O)c2ccc(C)cc2)cc1	none
CCCCC(c1nnnn1CC1CCCO1)N1CCN(c2cc(Cl)ccc2C)CC1 (configuration not stated)	CYP2C9 inh 90, CYP2C19 inh 96
C=CCn1c(=NC(=O)CN2C(=O)CCC2=O)sc2cccc(OC)c21	none
Clc1ccccc1-c1nnc(-c2ccccc2Cl)o1	none (no result: CYP2C19 act, CYP2C9 inh, CYP2C19 inh, CYP2C9 act)
COc1cc(OC)c(NC(=S)Nc2cccc(C(C)=O)c2)cc1Cl	CYP2C19 inh 54
O=C(NCCOc1nc(N2CCOCC2)nc(N2CCOCC2)n1)Nc1ccc(Cl)cc1	none
CCOC(=O)C(C)n1cnc2c(oc3ccccc32)c1=O (configuration not stated)	none
Cc1ccc(OCCSc2nnc(-c3cccs3)n2C)cc1	none (no result: CYP2C19 act, CYP2C9 inh, CYP2C19 inh, CYP2C9 act)
CN(C)S(=O)(=O)N1CCN(c2ccc(Cl)cc2)CC1	CYP2C19 inh 62.9
O=C(CSc1nnc(-c2ccc(Cl)cc2)n1Cc1ccco1)NCc1ccc2c(c1)OCO2	CYP2C9 inh 56
COc1ccc(C(=O)CC(c2ccccc2)C2C(=O)CCCC2=O)cc1 (configuration not stated)	CYP2C9 inh 93.1, CYP2C19 inh 68.7
O=C(Cc1ccc(-n2cccc2)cc1)NCc1cccs1	none
COc1ccc(CNC(N)=O)cc1	none (no result: CYP2C19 act, CYP2C9 inh, CYP2C19 inh, CYP2C9 act)
O=C(O)c1ccc(S(=O)(=O)c2ccc3c(c2)C(=O)N(Cc2ccco2)C3=O)cc1	none
COc1cc(S(=O)(=O)N2CCOCC2)ccc1NC(=O)c1cc2c(s1)CCC2	CYP2C9 inh 68.2 (no result: Plk1 PBD FP, PLK1 kinase inh)
CCOC(=O)c1[nH]c2c(c1C)C(=O)CC(c1ccco1)C2 (configuration not stated)	CYP2C9 inh 59.8 (no result: Plk1 PBD FP, PLK1 kinase inh)
Cc1cc(N2CCN(c3cccc(C(F)(F)F)c3)CC2)n2nc(C)nc2n1	none (no result: Plk1 PBD FP, PLK1 kinase inh)
CS(=O)(=O)N1CCCC(C(=O)NCCCN2CCC(Cc3ccccc3)CC2)C1 (configuration not stated)	none
Cc1onc(-c2ccccc2Cl)c1C(=O)Nc1cccc(-c2nc3ncccn3c2C)c1	CYP2C9 inh 52, CYP2C19 inh 55
c1ccc(Cn2ccc(-c3cnc(-c4ccccc4)s3)n2)cc1	CYP2C9 inh 73.6, CYP2C19 inh 93.9
COc1ccc(OCc2nnc(SCC(=O)N3CCCc4ccccc43)n2-c2ccc(C)cc2)cc1	CYP2C9 inh 87, CYP2C19 inh 62
Cc1ccc2c(c1)N(CC(=O)NCc1ccco1)C(=O)CO2	none (no result: CYP2C19 act, CYP2C9 inh, CYP2C19 inh, CYP2C9 act)
COC(=O)C1=CN(Cc2cccs2)C=C(C(=O)OC)C1c1cccc(OC)c1OC	none
CCOc1ccc(S(=O)(=O)N2CCN(Cc3ccccc3)CC2)c2cccnc12	none
N#CC1=C2SCC(O)(c3ccccc3)N2C(=O)CC1c1cccs1 (configuration not stated)	CYP2C9 inh 99.3, CYP2C19 inh 81.6
O=C(COc1ccccc1)Nc1nc(-c2ccc(S(=O)(=O)N3CCOCC3)cc2)cs1	CYP2C9 inh 78
CCC(C)c1ccc(NC(=O)C2CCN(c3ncccn3)CC2)cc1 (configuration not stated)	none (no result: CYP2C19 act, CYP2C9 inh, CYP2C19 inh, CYP2C9 act)
CCOC(=O)c1c(NC(=O)Cc2cccs2)sc2c1CCCC2	none
COc1ccc(OC)c(N(CC(=O)NCc2cccnc2)S(C)(=O)=O)c1	CYP2C19 inh 71
CNC(=O)C1CC(=O)N(CCCc2ccccc2)C(=Nc2ccccc2)S1 (configuration not stated)	CYP2C9 inh 56.3, CYP2C19 inh 64.6
